# PRMT1 FP inh: PRMT1 methyltransferase inhibitors, primary screen, biochemical, fluorescence polarization; Protein arginine N-methyltransferase 1 (Homo sapiens), Q99873; recombinant PRMT1, activity-based probe fluorescence polarization; inhibition, % at 2.79 µM; 370,000 tested, 1.3% active; AID 652257, 2013;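 active = inhibition above about 21% made by adding two undisclosed values, limit read from the data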
# Target sequence (Q99873 whole entry, looked up): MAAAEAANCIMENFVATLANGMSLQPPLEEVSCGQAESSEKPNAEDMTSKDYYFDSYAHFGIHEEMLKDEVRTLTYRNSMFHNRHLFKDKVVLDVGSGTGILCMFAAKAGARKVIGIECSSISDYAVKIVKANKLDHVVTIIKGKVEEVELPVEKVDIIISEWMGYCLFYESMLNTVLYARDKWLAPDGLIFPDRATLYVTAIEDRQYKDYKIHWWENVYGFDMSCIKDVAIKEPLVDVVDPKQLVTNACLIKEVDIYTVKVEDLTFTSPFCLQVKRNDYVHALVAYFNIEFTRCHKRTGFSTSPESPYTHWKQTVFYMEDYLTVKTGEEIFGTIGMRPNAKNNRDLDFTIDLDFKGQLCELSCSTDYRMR
# ALR inh: inhibitors of human ALR sulfhydryl oxidase, primary screen, biochemical, H2O2 detection, HRP-luminol luminescence, single point. FAD-linked sulfhydryl oxidase ALR (Homo sapiens), P55789. purified ALR, DTT oxidation. inhibition, % (no concentration beside the values). 290,000 tested, 3.8% active. AID 485317, 2010;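 active = mean replicate inhibition above about 79%, with every replicate also reaching it, limit read from the data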
# Target sequence (P55789 whole entry, looked up): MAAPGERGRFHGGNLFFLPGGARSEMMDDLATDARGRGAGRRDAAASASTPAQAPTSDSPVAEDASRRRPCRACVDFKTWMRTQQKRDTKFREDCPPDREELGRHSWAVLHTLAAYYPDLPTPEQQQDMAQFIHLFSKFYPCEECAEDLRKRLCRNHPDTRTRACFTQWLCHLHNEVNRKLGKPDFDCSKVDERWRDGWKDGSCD
# rCAG RNA binder: binders of r(CAG) RNA repeats, primary screen, biochemical, fluorescence. inhibition, % at 3 µM. AID 651821, 2012. 370,000 tested, 1.3% active. r(CAG) RNA repeat, TO-PRO-1 dye displacement fluorescence;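 active = inhibition above the plate cutoff, the mean of all test compounds on that plate plus 3 SD, cut at about 35% in these data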;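 also: 0% = DMSO alone and 100% = 100 µM mitoxantrone as full dye displacement; higher means more dye released from RNA so lower well fluorescence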
# ABHD5-PLIN5 inh: ABHD5-PLIN5 interaction inhibitors, primary screen, cell lysate, split luciferase complementation, luminescence. Perilipin-5 (Homo sapiens) + 1-acylglycerol-3-phosphate O-acyltransferase ABHD5 (Homo …. Split G. princeps luciferase complementation, 4 h. inhibition, % at 4 µM. 360,000 tested, 0.78% active. AID 602281, 2012;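 active = inhibition above the mean inhibition across every tested compound plus 3 SD, cut at about 22% in these data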;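 also: 0% = DMSO only wells and the 100% control is not disclosed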
# LANA-H2B inh: blockers of LANA interaction with H2A/H2B – biochemical, FP readout, HTS, primary screen; AID 2629, 2010; inhibition, % (no concentration beside the values); cell-free LANA-H2A/H2B peptide, fluorescence polarization; 320,000 tested, 0.6% active; Protein LANA1 (Human herpesvirus 8 type P (isolate GK18)), Q9QR71; in the data active = inhibition mostly above about 10%, no sharp cut-off; inactive = mostly below about 6.7%
# Rtt109 Vps75: inhibitors of C. albicans Rtt109/Vps75 HAT, primary screen, biochemical, ThioGlo CoA-SH fluorescence, plate reader. Histone acetyltransferase RTT109 (Candida albicans (strain SC5314 / ATCC MYA-2876)), …. purified Rtt109/Vps75, 4 h. inhibition, % at 34.9 µM. 330,000 tested, 0.16% active;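 active = inhibition of at least 50% in every replicate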
# An asterisk follows results filed as active; / = not tested or not shown; ! = not active in a repeat. Rows were chosen to be rich in hits. Some 5.9% of all compounds tested hit in one or more screens of this group.
SMILES,PRMT1 FP inh,ALR inh,rCAG RNA binder,ABHD5-PLIN5 inh,LANA-H2B inh,Rtt109 Vps75
O=C1C(=Cc2ccco2)C(=O)c2ccccc21,34.8*,-6.6,30.4,2.8,0.2,5.7
Cc1cc2c(N3CCCCC3C)ncnc2s1 (centres undefined),-0.9,97.0*,-1.9,2.3,2.1,-1.1
O=C(CSC1=NS(=O)(=O)c2cc(F)ccc2N1)Nc1cccc(F)c1,-0.4,96.7*,19.9,5.2,5.0,1.4
CSc1cccc(NC(=O)CCC(=O)O)c1,0.0,-6.5,-0.6,3.0,1.2,3.1
C[C@@H]1CN([C@H](C)CO)C(=O)c2c(c3ccccc3n2C)-c2ccccc2CO[C@H]1CN(C)C(=O)CCC(F)(F)F,-1.4,/,1.4,-6.2,/,/
Cc1ccc(S(=O)(=O)N2CCOC2CNC(=O)C(=O)NCCc2c[nH]c3ccccc23)cc1 (centres undefined),1.8,-5.8,9.4,0.0,42.1*,5.3
O=S(=O)(/C=C/c1ccccc1)c1ccccc1,-6.8,-5.9,-1.6,1.9,-0.6,-2.1
S=c1nc(-c2sccc2OCc2ccc(Cl)cc2Cl)[nH][nH]1,24.7*,96.5*,20.9,-38.2,2.3,7.0
Cc1ccc(-c2ccc(CN3C(C)C(=O)N(Cc4cn(Cc5ccco5)nn4)CCS3(=O)=O)cc2)c(C)c1 (centres undefined),1.8,/,10.1,16.0,/,/
COc1cc(NC(C)CCc2ccccc2)cc(OC)c1OC (centres undefined),3.5,87.9*,-1.3,-5.6,3.0,20.2
CCOC(=O)[C@@]12CCCC=C1N(CCc1ccc(Cl)cc1)C(=O)[C@H]2CC(=O)NCCc1ccccc1OC,-7.3,/,4.9,/,/,/
Oc1ccc(-c2csc(-c3cccnc3)n2)cc1O,6.6,5.2,3.8,2.3,-1.8,4.8
Cc1c(OC(C)C(=O)NC(Cc2c[nH]c3ccc(O)cc23)C(=O)O)ccc2c1oc(=O)c1ccccc12 (centres undefined),5.1,/,58.0*,5.2,0.3,14.7
O=C(OCc1cn([C@@H]2C[C@H](c3ccccc3)N(Cc3cccs3)C[C@H]2O)nn1)c1ccccc1,-1.5,/,2.5,-4.4,/,/
CCOC(=O)c1c(NC(C)=O)sc2c1CCC(C=NCCCN(CC)CC)=C2Sc1ccccc1,/,-19.0,/,48.3*,-6.0,-8.5
COC(=O)c1cc(S(=O)(=O)NCC2CCN(CCc3ccc(OC)cc3)CC2)c[nH]1,1.1,-9.7,-2.6,4.3,5.1,-17.0
Cc1ccc(-c2cc([C@H]3[C@@H]4C=CCC[C@@]4(C)C(=O)N3Cc3ccccc3)ccc2F)cc1,-3.4,/,3.6,-5.9,-5.3,-1.9
Cc1nn(-c2cccc(Cl)c2)c2c1C(c1cccnc1)C(C#N)=C(N)O2 (centres undefined),1.8,62.8,20.4,-25.8,-3.3,0.9
Cc1nc(NC(=O)c2ccccc2)sc1-c1csc(Nc2ccc(Cl)cc2Cl)n1,/,86.9*,/,/,-2.1,/
Cc1ccccc1NS(=O)(=O)c1cccc(C(=O)Nc2cccc(C(=O)O)c2)c1,0.1,3.4,13.0,-3.5,0.7,-9.0
Cc1cc(C)n(-c2ccc(C(=O)O)cc2)n1,3.8,-4.2,1.5,-0.2,-2.5,-4.6
C[C@H](O)[C@@H]1CN2CCc3c([nH]c4ccccc34)[C@@H]2C[C@@H]1N(C)CC1CCCCC1,-8.6,/,0.3,/,/,/
Cc1ccc(S(=O)(=O)N2[C@@H](c3ccccc3)C(C(=O)O)=CC[C@H]2c2cccc(C)c2)cc1,0.7,0.6,13.6,8.1,-3.7,10.5
COc1ccc2c(c1)C(=O)Cc1ccccc1O2,-4.1,-15.3,1.8,-17.7,17.4*,3.5
Cc1cc(C(=O)Nc2nnc(-c3ccccc3)s2)no1,-2.3,93.3*,4.5,5.0,2.2,-4.9
SMILES,PRMT1 FP inh,ALR inh,rCAG RNA binder,ABHD5-PLIN5 inh,LANA-H2B inh,Rtt109 Vps75
CCc1nnc(NC(=O)c2csc3c2CCC(C)C3)s1 (centres undefined),/,0.3,/,/,0.7,/
C[C@@H](NC(=O)C1(c2ccccc2)CCN(C(=O)OC(C)(C)C)CC1)C(=O)N[C@@H](C(=O)O)c1ccccc1,-0.7,-2.8,7.0,5.2,2.4,-0.6
CN(C)c1ccc(/C=C(/NC(=O)c2ccccc2)C(=O)NCCCn2ccnc2)cc1,/,98.9*,/,6.0,-3.2,-0.7
CCOC(=O)c1ccc(N=c2scc(C)n2CC)cc1,2.0,37.7,-2.0,-2.1,42.6*,-4.9
CN(Cc1ccc(N(C)C)cc1)C(=O)c1cc2ccccc2o1,-3.7,76.4*,-3.0,9.4,-10.3,-6.9
Oc1cccc(Nc2ccccc2)c1,-0.5,99.0*,1.4,1.8,2.3,0.7
CC(C)(C)C(=O)NC1CCCCN(Cc2cccc(C(F)(F)F)c2)C1=O (centres undefined),2.5,/,-0.8,/,/,/
CCCCn1c(N)c(N(CCC(C)C)C(=O)c2ccc3ccccc3c2)c(=O)[nH]c1=O,-2.9,0.9,3.2,-0.6,32.5*,-1.8
CC(=O)C1=C(C)NC(SCC(=O)c2ccc(Cl)cc2)=C(C#N)C1CC(C)C (centres undefined),4.5,-29.7,-0.5,-9.8,7.5,1.6
Nc1cc(C(F)(F)F)ccc1C(=O)O,1.4,96.8*,0.9,5.4,0.5,-0.7
CCCC(=O)n1nc(-c2cccnc2)nc1NCc1ccc(OC)cc1,4.5,/,-3.1,-1.6,/,14.9
O=C1CC(Sc2cccs2)C(=O)N1c1ccccc1 (centres undefined),48.8*,/,-0.8,5.7,-4.4,1.9
COc1ccccc1NCCC(=O)OCC(=O)NCc1ccco1,2.5,98.7*,15.8,-2.9,11.7,2.3
CCCN(CCC)S(=O)(=O)c1ccc(NS(C)(=O)=O)cc1,2.5,/,1.0,-3.0,1.7,-0.9
FC(F)(F)c1cnc(NNC(=S)Nc2ccccc2Cl)c(Cl)c1,-1.8,96.7*,3.5,-6.1,-0.7,-2.1
CC(=O)c1c(C)[nH]c(C(=O)OCC(=O)NCc2ccccc2)c1C,-1.8,/,-1.0,-4.8,/,/
CCN(CC)CCOc1ccc(/C(=C(/Cl)c2ccccc2)c2ccccc2)cc1,-6.5,-19.2,4.5,51.1*!,-4.9,-4.7

# Bioassay records: PubChem BioAssay, several laboratories
